Measured values as given in PubChem BioAssay (EPA / NIEHS).
Several values for one entry are separate records, joined by “and”; a condition that tells them apart may be missing. Equal values may be shown once. Records with an inconclusive call do not appear. More than one record can exist for a structure, and the calls need not agree. Activity calls are given as the source filed them. Rule for the calls: active = hit-call score of the fitted dose curve at least 0.9, where 1 is the maximum; inconclusive = response in the unintended direction; inactive = score below 0.9.

What was measured:
[1] = molecular target: T1, Estrogen receptor (Homo sapiens) + Estrogen receptor beta (Homo sapiens) (UniProt P03372+Q92731); test: OT_ER_ERaERb_0480: Odyssey Thera (OT) 8-hour HEK293T Protein-Complementation Assay for Estrogen Receptor-alpha/-beta Heterodimer (AID 2283352)
Summary of the method: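 Fluorescence increase from reconstituted reporter fragments, quantified by laser scanning cytometer, reflects ER-alpha/ER-beta heterodimer formation in human HEK293T cells. Exposure 8 h; positive-direction fitting against DMSO vehicle.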

[2] = molecular target: T1, Estrogen receptor (Homo sapiens) + Estrogen receptor beta (Homo sapiens); test: OT_ER_ERaERb_1440: Odyssey Thera (OT) 24-hour HEK293T Protein-Complementation Assay for Estrogen Receptor-alpha/-beta Homodimer (AID 2283356);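 note: heteromer of ER alpha and ER beta binding domains; hits raise reporter fluorescence and both agonists and antagonists give an increase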
Summary of the method: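 Fragment complementation between ER alpha (310-547) and ER beta (263-489) ligand-binding domains in HEK293T cells; signal read 24 h post-dosing by laser scanning cytometer. Gain of fluorescence relative to DMSO fitted.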

[3] = molecular target: Estrogen receptor beta (Homo sapiens) (UniProt Q92731); test: OT_ER_ERbERb_0480: Odyssey Thera (OT) 8-hour HEK293T Protein-Complementation Assay for Estrogen Receptor-beta/-beta Homodimer (AID 2283357);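 note: active means signal gain over DMSO baseline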
Summary of the method: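 Cells (HEK293T, stable ER-beta LBD PCA pair) are treated 8 hours, fixed and Draq5-stained; signal is fluorescence intensity increase relative to vehicle, fitted in the gain direction.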

[4] = molecular target: Androgen Receptor/SRC-1 Co-activator, AR (gene 367) (UniProt P10275); test: OT_AR_ARSRC1_0960: Odyssey Thera (OT) 16-hour HEK293T Protein-Complementation Assay for Androgen Receptor/SRC-1 Co-activator (AID 2283353);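 note: actives raise the signal above DMSO so potency reflects increased AR and SRC-1 complex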
Summary of the method: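 HEK293T cells stably expressing AR and SRC-1 fused to Venus YFP fragments, imaged 16 h after dosing. Nuclear/cytoplasmic fluorescence ratio at 488 nm from at least 400 cells per image; gain of signal relative to DMSO.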

[5] = molecular target: Androgen Receptor/SRC-1 Co-activator, AR (gene 367) (UniProt P10275); test: OT_AR_ARSRC1_0480: Odyssey Thera (OT) 8-hour HEK293T Protein-Complementation Assay for Androgen Receptor/SRC-1 Co-activator (AID 2283354);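 note: hits raise the complementation signal above DMSO so AC50 marks enhancers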
Summary of the method: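 Measures AR/SRC-1 binding by Venus YFP fragment complementation in HEK293T stable lines at 8 h post-dose. Imaging quantifies the 488nm nucleus/cytoplasm ratio in ≥400 cells; DMSO defines baseline.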

[6] = molecular target: PGR (gene 5241) (UniProt P06401); test: NVS_NR_hPR: NovaScreen (NVS) Nuclear Receptor Binding Assay for human Progestron Receptor (PR) (AID 2283360);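 note: active means loss of bound radioligand signal versus DMSO baseline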
Summary of the method: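 T47D-derived receptor preparation, cell-free, with tritiated or iodinated radioligand displacement measured by scintillation 18 h post-dosing. Single 25 uM duplicate screen, then concentration series; signal loss relative to DMSO.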

[7] = molecular target: Retinoic acid receptor alpha (Homo sapiens) (UniProt P10276); test: NVS_NR_hRAR_Antagonist: NovaScreen (NVS) Nuclear Receptor Binding Assay for human Retinoic Acid Alpha Receptor Antagonism (RAR) (AID 2283358)
Summary of the method: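 TR-FRET, cell-free, antagonist format; 2 h incubation after dosing; DMSO = baseline; signal loss fitted; 25 uM duplicate primary, then conc. series.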

[8] = molecular target: human Peroxisome Proliferator-activated Receptor alpha (PPARa), PPARA (gene 5465) (UniProt Q07869); test: NVS_NR_hPPARa: NovaScreen (NVS) Nuclear Receptor Binding Assay for human Peroxisome Proliferator-activated Receptor alpha (PPARa) (AID 2283359);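 note: activity means loss of TR-FRET signal versus DMSO baseline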
Summary of the method: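 Chemicals were first screened in duplicate at 25 uM, and active ones were retested across concentration series. Binding was monitored by TR-FRET one hour after dosing, with decreased signal against DMSO counted as activity.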

[9] = molecular target: rat Mineralocorticoid Receptor (MR), Nr3c2 (gene 25672) (UniProt P22199); test: NVS_NR_rMR: NovaScreen (NVS) Nuclear Receptor Binding Assay for rat Mineralocorticoid Receptor (MR) (AID 2283355)
Summary of the method: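 Adrenalectomized rat brain supernatant was dosed with test chemical, then radioligand binding was measured by scintillation counting at 24 h. Initial testing ran in duplicate at 25 uM, followed by concentration series for actives.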

[10] = molecular target: Retinoic acid receptor alpha (Homo sapiens) (UniProt P10276); test: NVS_NR_hRARa_Agonist: NovaScreen (NVS) Nuclear Receptor Binding Assay for human Retinoic Acid Alpha Receptor Agonism (RAR) (AID 2283361)
Summary of the method: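 Readout is time-resolved fluorescence resonance energy transfer after a 2 h exposure of cell-free extracted receptor protein. Initial testing used 25 uM in duplicate, with concentration-response follow-up for active chemicals.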

Measured: AC50

Sequence of Androgen Receptor/SRC-1 Co-activator, AR (gene 367) (P10275 whole entry, looked up, the tested form may be a part): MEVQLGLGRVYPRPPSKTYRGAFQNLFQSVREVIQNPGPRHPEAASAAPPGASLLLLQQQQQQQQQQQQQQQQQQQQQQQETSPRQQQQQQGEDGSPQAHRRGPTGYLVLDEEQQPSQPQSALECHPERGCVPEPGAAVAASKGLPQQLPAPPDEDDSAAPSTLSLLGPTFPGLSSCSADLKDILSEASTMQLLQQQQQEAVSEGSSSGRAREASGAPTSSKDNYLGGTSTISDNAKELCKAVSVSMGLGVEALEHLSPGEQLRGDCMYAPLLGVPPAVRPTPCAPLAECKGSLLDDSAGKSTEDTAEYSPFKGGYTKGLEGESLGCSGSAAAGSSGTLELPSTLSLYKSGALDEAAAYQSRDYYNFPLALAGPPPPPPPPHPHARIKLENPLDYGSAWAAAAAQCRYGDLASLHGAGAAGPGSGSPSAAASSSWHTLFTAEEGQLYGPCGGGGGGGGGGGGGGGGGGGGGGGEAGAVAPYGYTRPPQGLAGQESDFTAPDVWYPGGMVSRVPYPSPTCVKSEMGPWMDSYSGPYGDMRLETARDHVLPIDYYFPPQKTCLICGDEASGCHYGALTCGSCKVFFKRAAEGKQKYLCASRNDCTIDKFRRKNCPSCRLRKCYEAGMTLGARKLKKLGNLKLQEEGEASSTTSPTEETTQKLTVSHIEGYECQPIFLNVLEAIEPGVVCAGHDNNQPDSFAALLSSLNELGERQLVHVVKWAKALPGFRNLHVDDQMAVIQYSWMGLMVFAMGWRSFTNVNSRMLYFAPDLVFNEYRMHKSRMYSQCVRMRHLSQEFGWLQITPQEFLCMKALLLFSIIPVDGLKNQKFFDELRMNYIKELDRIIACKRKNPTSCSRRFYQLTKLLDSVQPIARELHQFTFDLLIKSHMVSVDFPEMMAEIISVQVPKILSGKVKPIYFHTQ
Sequence of Retinoic acid receptor alpha (Homo sapiens) (P10276 whole entry, looked up): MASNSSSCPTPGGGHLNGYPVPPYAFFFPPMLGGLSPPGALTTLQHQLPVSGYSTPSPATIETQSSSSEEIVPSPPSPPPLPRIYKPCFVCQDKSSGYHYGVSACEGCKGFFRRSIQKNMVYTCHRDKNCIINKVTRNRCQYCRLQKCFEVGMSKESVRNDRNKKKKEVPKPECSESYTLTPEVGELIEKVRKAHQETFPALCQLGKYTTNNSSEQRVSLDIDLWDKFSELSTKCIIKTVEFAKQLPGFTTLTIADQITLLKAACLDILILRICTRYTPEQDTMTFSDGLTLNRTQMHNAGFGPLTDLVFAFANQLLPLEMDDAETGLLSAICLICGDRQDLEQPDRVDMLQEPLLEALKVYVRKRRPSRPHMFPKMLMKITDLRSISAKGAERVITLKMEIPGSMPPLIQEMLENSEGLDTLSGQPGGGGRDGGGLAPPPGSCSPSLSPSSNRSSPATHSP
T1 sequence (P03372 whole entry, looked up, the tested form may be a part): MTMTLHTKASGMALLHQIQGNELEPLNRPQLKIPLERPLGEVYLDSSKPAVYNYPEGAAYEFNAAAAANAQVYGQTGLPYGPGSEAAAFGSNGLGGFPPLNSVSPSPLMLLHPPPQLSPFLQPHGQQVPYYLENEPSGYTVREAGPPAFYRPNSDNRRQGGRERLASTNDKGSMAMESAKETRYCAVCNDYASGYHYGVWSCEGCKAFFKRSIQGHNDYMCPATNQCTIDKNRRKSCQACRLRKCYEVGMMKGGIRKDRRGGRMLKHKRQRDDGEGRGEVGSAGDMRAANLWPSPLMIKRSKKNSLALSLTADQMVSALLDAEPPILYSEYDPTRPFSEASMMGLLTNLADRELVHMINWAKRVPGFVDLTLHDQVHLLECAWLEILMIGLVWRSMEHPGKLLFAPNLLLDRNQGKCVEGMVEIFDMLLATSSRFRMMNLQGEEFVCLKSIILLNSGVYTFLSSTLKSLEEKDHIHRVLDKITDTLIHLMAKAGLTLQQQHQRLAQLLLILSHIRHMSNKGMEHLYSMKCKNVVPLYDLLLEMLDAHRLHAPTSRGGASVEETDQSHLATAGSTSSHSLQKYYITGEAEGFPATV
T1 sequence (Q92731 whole entry, looked up, the tested form may be a part): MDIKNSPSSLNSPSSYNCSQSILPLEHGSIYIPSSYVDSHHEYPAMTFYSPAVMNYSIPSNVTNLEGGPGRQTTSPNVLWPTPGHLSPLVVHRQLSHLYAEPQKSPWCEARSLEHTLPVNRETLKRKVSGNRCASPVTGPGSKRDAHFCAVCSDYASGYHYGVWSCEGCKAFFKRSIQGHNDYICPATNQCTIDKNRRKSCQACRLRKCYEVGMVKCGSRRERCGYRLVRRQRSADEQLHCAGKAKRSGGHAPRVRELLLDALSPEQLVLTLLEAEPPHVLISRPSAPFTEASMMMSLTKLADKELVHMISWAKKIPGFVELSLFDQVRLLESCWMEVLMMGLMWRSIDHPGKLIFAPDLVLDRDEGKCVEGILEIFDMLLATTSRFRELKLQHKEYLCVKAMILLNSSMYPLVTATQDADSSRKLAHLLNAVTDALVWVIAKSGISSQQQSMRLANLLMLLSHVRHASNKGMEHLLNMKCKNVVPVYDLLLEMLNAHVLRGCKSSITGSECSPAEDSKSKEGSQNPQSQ
Sequence of Estrogen receptor beta (Homo sapiens) (Q92731 whole entry, looked up, the tested form may be a part): as above
Sequence of PGR (gene 5241) (P06401 whole entry, looked up): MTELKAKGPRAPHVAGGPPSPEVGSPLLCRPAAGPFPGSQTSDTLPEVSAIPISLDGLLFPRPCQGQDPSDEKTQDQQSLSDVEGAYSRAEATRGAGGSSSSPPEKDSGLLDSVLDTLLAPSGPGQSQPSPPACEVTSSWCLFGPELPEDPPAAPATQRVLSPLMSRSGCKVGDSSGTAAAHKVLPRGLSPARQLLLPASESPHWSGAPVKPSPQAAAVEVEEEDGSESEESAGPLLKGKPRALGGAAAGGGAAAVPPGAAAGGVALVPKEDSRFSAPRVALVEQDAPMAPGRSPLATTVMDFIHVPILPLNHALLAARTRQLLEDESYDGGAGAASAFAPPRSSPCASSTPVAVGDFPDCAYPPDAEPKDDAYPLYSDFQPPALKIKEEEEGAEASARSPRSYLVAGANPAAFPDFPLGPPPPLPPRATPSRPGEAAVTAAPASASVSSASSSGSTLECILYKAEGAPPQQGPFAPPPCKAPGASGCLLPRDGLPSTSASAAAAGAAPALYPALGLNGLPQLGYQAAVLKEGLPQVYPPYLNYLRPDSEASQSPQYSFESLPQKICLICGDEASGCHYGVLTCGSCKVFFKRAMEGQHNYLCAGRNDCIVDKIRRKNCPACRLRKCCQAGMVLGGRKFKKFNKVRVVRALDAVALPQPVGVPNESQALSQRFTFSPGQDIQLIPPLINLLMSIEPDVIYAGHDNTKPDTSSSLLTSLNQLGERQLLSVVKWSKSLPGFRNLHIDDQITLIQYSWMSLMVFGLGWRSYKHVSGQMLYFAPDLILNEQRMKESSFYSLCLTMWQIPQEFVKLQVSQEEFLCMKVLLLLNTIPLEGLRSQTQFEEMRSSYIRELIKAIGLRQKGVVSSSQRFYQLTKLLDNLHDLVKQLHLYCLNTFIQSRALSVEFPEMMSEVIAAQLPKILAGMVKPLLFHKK
Sequence of human Peroxisome Proliferator-activated Receptor alpha (PPARa), PPARA (gene 5465) (Q07869 whole entry, looked up): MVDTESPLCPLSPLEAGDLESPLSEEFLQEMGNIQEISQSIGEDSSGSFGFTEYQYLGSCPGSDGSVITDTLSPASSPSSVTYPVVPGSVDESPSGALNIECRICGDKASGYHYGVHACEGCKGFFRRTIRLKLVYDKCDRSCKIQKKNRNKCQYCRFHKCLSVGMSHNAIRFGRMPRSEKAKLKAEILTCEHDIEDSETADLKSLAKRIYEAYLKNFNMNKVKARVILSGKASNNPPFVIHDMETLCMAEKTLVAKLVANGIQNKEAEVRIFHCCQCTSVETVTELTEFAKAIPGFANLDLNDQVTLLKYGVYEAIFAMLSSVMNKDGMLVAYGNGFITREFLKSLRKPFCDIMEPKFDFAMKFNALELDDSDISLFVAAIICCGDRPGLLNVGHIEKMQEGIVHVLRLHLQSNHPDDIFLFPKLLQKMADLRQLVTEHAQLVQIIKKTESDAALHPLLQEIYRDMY
Sequence of rat Mineralocorticoid Receptor (MR), Nr3c2 (gene 25672) (P22199 whole entry, looked up): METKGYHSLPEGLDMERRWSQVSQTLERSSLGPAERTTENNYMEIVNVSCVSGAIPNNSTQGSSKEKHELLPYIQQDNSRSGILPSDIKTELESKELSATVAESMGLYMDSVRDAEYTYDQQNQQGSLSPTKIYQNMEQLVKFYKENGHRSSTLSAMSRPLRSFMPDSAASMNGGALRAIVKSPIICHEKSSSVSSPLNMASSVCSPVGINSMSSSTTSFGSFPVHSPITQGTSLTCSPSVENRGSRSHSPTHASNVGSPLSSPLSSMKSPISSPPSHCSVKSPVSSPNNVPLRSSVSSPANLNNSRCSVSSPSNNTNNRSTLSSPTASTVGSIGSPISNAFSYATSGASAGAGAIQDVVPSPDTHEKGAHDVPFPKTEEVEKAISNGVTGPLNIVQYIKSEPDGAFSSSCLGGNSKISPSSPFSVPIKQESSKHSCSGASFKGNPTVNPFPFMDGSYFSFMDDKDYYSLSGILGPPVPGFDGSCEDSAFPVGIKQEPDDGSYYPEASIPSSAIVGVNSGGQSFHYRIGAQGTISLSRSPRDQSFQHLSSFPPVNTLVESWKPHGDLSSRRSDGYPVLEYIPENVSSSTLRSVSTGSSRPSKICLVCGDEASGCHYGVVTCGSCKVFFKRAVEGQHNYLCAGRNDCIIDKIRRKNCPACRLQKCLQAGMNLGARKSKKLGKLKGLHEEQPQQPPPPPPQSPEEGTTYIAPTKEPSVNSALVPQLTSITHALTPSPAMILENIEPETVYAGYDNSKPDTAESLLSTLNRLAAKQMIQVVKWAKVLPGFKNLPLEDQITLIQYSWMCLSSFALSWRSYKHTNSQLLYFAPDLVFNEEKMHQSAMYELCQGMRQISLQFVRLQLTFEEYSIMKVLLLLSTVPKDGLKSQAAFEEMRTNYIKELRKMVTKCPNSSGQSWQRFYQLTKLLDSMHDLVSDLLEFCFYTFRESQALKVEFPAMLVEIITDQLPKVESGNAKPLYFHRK

C#CCOS(=O)OC1CCCCC1Oc1ccc(C(C)(C)C)cc1 (stereo not given)
inactive: [1] | [2] | [3]

CNC(=S)S
inactive: [1] | [2] | [3]

CC(C)Oc1cc(-n2nc(C(C)(C)C)oc2=O)c(Cl)cc1Cl
inactive: [1] | [5] | [2] | [3] | [6]
active: [4] 31.3 µM

COP(N)(=O)SC (stereo not given)
inactive: [1] | [2] | [3] | [7]

CCOc1cc(Oc2ccc(C(F)(F)F)cc2Cl)ccc1[N+](=O)[O-]
inactive: [1] | [2] | [3]

Fc1ccc(Oc2ccnc3cc(Cl)cc(Cl)c23)cc1
inactive: [1] | [2] | [3]

CCCCC(CC)COC(=O)c1ccccc1C(=O)OCC(CC)CCCC (stereo not given)
active: [1] 66.9 µM | [2] 50 µM
inactive: [3]

COC(=O)c1ccccc1C(=O)OC
inactive: [1] | [2] | [3] | [7] | [6]

CC1=C(C(=O)Nc2ccccc2)SCCO1
inactive: [1] | [4] | [5] | [2] | [3]

Cc1ccc(-c2c(Cl)nc(C#N)n2S(=O)(=O)N(C)C)cc1
inactive: [1] | [5] | [2] | [3]
active: [4] 27.1 µM

COP(=S)(OC)Oc1nc(Cl)c(Cl)cc1Cl
inactive: [1] | [2] | [3] | [7]

COc1ccc(C(c2ccc(OC)cc2)C(Cl)(Cl)Cl)cc1
inactive: [7] | [8]
active: [1] 4.23 µM and 12.5 µM and 9.58 µM | [2] 25.8 µM and 33.2 µM and 22.2 µM | [3] 3.79 µM and 3.62 µM and 3.92 µM

COc1nc(NC(C)C)nc(NC(C)C)n1
inactive: [1] | [2] | [3]

CCc1nn(C)c(C(=O)NCc2ccc(C(C)(C)C)cc2)c1Cl
inactive: [1] | [2] | [3]

COC(=O)C=C(C)OP(=O)(OC)OC
inactive: [1] | [2]

Cc1c(F)c(F)c(COC(=O)C2C(/C=C(\Cl)C(F)(F)F)C2(C)C)c(F)c1F (stereo not given)
inactive: [1] | [2] | [3]

Oc1ccccc1-c1ccccc1
active: [1] 66 µM | [2] 35.7 µM | [3] 57.5 µM
inactive: [1] | [2] | [3] | [8]

COC(=O)N(OC)c1ccccc1COc1ccn(-c2ccc(Cl)cc2)n1
inactive: [1] | [2] | [3]

OC(c1ccc(Cl)cc1)(c1cncnc1)c1ccccc1Cl (stereo not given)
active: [1] 11.9 µM | [2] 12.1 µM | [3] 12.5 µM

CC(C)C1(C)N=C(c2nc3ccccc3cc2C(=O)O)NC1=O (stereo not given)
inactive: [1] | [2] | [3]

CC(C)(C)c1ccc(CSc2cnn(C(C)(C)C)c(=O)c2Cl)cc1
inactive: [1] | [2] | [3]

CCCCNC(=O)n1c(NC(=O)OC)nc2ccccc21
inactive: [1] | [4] | [5] | [9] | [2] | [3]

CCNc1nc(Cl)nc(NCC)n1
inactive: [1] | [2] | [3]

COC(=O)C(C)Oc1ccc(Oc2ccc(Cl)cc2Cl)cc1 (stereo not given)
inactive: [9]

CCCN(CCC)c1c([N+](=O)[O-])cc(S(N)(=O)=O)cc1[N+](=O)[O-]
inactive: [10]
